# Source: PubChem BioAssay
# mTORC1 inh = reduces mTORC1 signaling in Tsc2 and p53 null MEF cells. Tsc2-/- p53-/- MEF, phospho-rpS6 immunofluorescence/PI, 24 h. Potency, µM (titrated, usually from 38.3 µM), hits mostly inhibitors. 0.78% of 44,000 active. AID 493208; note: nearly all actives have a fitted effect of over 50% in size
#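 Read-out: phospho-S6 Alexa-488 intensity over PI intensity per well, scored as % active cells using thresholds from rapamycin (7.5 nM) and DMSO controls. Tsc2-/-, p53-/- MEFs exposed to compound for 24 h; PI cell count recorded as viability.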
# S16 viability = cytotoxicity in S16 Pmp22-F2sN Schwann cells; S16 Pmp22-F2sN Schwann cells viability, CellTiter-Glo, 24 h; Potency, µM (highest dose often 57.5 µM), usual class: cytotoxic; 0.48% of 43,000 active; note: nearly all actives have a fitted effect of over 65% in size
#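 Rat S16 Schwann reporter line, 24 h treatment with library compounds delivered at 23 nL per well. Cell viability by CellTiter-Glo luminescence.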
# p53null 32C tox = kills p53 null cells at the permissive temperature | H1299-neo p53 null cells, ATP luminescence, 24 h, 32C | Potency, µM (titrated, usually from 46.1 µM), hits mostly cytotoxic | 0.62% of 55,000 active | AID 903; note: nearly all actives have a fitted effect of over 55% in size
#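 H1299-neo (p53 null) cells, 600/well, treated 24 h at 32C with compound up to 46 uM; ATPlite luminescence viability, normalized to DMSO and 100 uM tamoxifen; AC50 by Hill fit.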
# OvCa metastasis = blocks SKOV3ip1 adhesion and invasion in omental model | SKOV3ip1-GFP adhesion/invasion on 3D omental model, fluorescence | Potency, µM (highest dose often 45.8 µM), most hits filed as inhibitors | 0.1% of 46,000 active | AID 1963576; note: nearly all actives have a fitted effect of over 65% in size
#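 qHTS, 4-pt dose (0.36-46 umol/L); SKOV3ip1-GFP, 1,200 cells/well, no FBS; primary omental fibroblast/mesothelial co-culture 48 h pre-grown; 2 h RT + 16 h 37 C; PBS wash, 4% PFA; GFP count 488/509 nm.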
# p53null 39C tox = kills p53 null cells at the nonpermissive temperature. H1299 p53-null (neo) cells, 39C, ATPlite viability, 24 h. Potency, µM (top dose mostly 46.1 µM), hits mostly cytotoxic. 0.97% of 55,000 active. AID 904; note: nearly all actives have a fitted effect of over 50% in size
#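 Luminescent ATP signal reported cell survival after H1299 lines (neo, p53 null; or p53 A138V) received up to 46 uM compound and 24 hr incubation at 39C.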
# PMP22 txn = modulates PMP22 transcription in S16 Schwann cells | S16 Pmp22-F2sN Schwann cells, FLuc/NLuc coincidence luminescence, 24 h | Potency, µM (titrated, usually from 57.5 µM), most hits filed as inhibitors | 2% of 43,000 active; active = clear falling dose curves in both reporters; inconclusive = both reporters move, but less clearly or upward; inactive = either reporter flat; the % is the NLuc reporter signal
#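 S16(c9) Schwann cells with FLuc/NLuc coincidence reporter in the Pmp22 3' UTR; compounds pin-transferred, 24 h at 37C. Dual-luciferase read: FLuc first, then NLuc after Stop&Glo, each 10 min at room temperature.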
# NLuc saturating = inhibits NanoLuc at saturating substrate, PMP22 counter-screen | shares compounds with PMP22 txn | Secreted NLuc enzyme (filtered S16 cell medium), Nano-Glo luminescence | Potency, µM (doses to about 57.5 µM), hits mostly inhibitors | 4% of 690 active | AID 1508638
# NLuc Km counter = NanoLuc inhibition at Km substrate, PMP22 artifact check; shares compounds with PMP22 txn; secreted NLuc enzyme, coelenterazine luminescence, Km conditions; Potency, µM (doses to about 57.5 µM), hits mostly inhibitors; 5% of 690 active; AID 1508639
# FLuc ctr PMP22 = counter-screen for PMP22 expression modulators: firefly luciferase inhibition; shares compounds with PMP22 txn; purified P. pyralis FLuc, luminescence, 10 min; Potency, µM (highest dose often 57.5 µM), usual class: inhibitors; 690 tested, under 10 active; AID 1508640
# Target sequence (P08659 whole entry, looked up): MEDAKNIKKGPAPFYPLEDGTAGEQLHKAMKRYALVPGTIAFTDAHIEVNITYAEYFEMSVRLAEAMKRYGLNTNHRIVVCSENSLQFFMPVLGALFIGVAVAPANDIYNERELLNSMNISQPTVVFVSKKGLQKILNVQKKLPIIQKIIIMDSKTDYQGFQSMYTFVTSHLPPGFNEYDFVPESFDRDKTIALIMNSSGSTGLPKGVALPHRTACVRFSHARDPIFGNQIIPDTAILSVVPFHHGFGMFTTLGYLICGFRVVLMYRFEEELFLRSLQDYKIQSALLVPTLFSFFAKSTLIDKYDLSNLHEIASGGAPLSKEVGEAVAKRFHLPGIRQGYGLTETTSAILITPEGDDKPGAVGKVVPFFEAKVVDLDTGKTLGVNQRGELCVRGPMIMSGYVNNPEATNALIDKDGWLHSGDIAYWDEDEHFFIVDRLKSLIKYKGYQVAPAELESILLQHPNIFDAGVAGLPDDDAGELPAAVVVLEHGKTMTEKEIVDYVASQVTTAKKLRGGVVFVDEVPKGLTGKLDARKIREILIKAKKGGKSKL
# S16 F2sN tox cnf = confirmation of cytotoxicity in S16 Pmp22-F2sN Schwann cells (luciferase reporters placed in the Pmp22 gene). S16 Schwann cells viability, CellTiter-Glo ATP luminescence, 24 h. AID 1508641. Potency, µM (top dose mostly 57.5 µM), actives largely listed as cytotoxic. 7% of 690 active. shares compounds with PMP22 txn
# PMP22 txn conf = confirmation of modulators of PMP22 gene transcription in S16 cells. shares compounds with PMP22 txn. S16 Schwann cells Pmp22-F2sN, dual luciferase, 24 h. Potency, µM (titrated, usually from 57.5 µM), hits mostly inhibitors. 22% of 690 active. AID 1508646; active = clear falling dose curves in both reporters; inconclusive = both reporters move, but less clearly or upward; inactive = either reporter flat; the % is the FLuc reporter signal
# Numbers stand for hits; 0 = inactive; ? = inconclusive; - = not tested or not shown. Compounds with a hit are over-represented: about 3% of the library has one in this group of screens. Unless noted, calls come from the whole dose curve; as a rule, active = well fitted curve in the direction sought with a large enough effect; inconclusive = small, poorly fitted or top-dose-only effect, or another doubt; inactive = no such curve, though single readings can be large; an effect the other way counts as inactive or inconclusive.
SMILES,mTORC1 inh,S16 viability,p53null 32C tox,OvCa metastasis,p53null 39C tox,PMP22 txn,NLuc saturating,NLuc Km counter,FLuc ctr PMP22,S16 F2sN tox cnf,PMP22 txn conf
CCN(CC)C(=O)c1ccc(C2=CC3(CCNCC3)Oc3cccc(O)c32)cc1,-,-,-,0,-,-,-,-,-,-,-
CCOc1ccc(/C=C/c2nc(C#N)c(NCc3ccccc3)o2)cc1,?,0,0,0,?,?,0,0,0,0,0
CN1CCN(c2oc(-c3ccc(COc4ccccc4)o3)nc2C#N)CC1,0,0,0,0,0,0,-,-,-,-,-
CCCOC(=O)c1c(C)oc2c1cc(NS(=O)(=O)c1ccc(OCC)cc1)c1ccccc12,?,0,0,0,?,8.91µM,0,0,0,0,?
C#C[C@]1(O)C=C[C@@H]2[C@@H]3CCC4=CC(=O)CC[C@@H]4[C@H]3CC[C@@]21CC,-,-,-,0,-,-,-,-,-,-,-
CCN1C[C@]2(OC(=O)c3ccccc3NC(C)=O)CC[C@H](OC)[C@@]34[C@H]5CC6[C@@H](OC)C[C@](O)(C(C[C@@H]23)[C@@H]14)[C@@]5(O)[C@@H]6OC,-,-,-,0,-,-,-,-,-,-,-
